# Data: the supplement of paper PMC10849652
# About 7,900 targets were measured; listed, in parts, are those with a hit and a random draw of the rest. About 0.6% of all pairs of compound and target were hits. A number with no mark means an inactive call.
# How the values were obtained:
# Assay in all cases: log2 fold change, soluble protein after heating vs DMSO (PISA); higher = thermal stabilisation; K562 cells, 10 uM, 30 min; active = over 0.2 and 3.5 SD of the protein, either way, in both replicates (recomputed)
# IRAK-1-4 Inhibitor I = compound: C1COCCN1CCN2C3=CC=CC=C3N=C2NC(=O)C4=CC(=CC=C4)[N+](=O)[O-] [IRAK-1-4 Inhibitor I]
# In short: (§1)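 Thermal stability values are relative to control samples and come from duplicates. They are expressed as log2 fold changes. For measurement, K562 cells (2×10^6 cells/mL) received 10 μM compound for 30 min, and aliquots were heated for 3 min over 48°C-58°C, pooled, and extracted at 4°C in PBS with 0.5% NP-40. Soluble protein, the supernatant after 21,000xg for 90 min, was quantified by TMTpro 16plex LC-MS/MS with equalised channel sums.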
# ibrutinib = compound: C=CC(=O)N1CCC[C@@H](n2nc(-c3ccc(Oc4ccccc4)cc3)c3c(N)ncnc32)C1 [ibrutinib]
# In short: as §1
# [1] = compound: CC(=O)c1cnc2ccc(-c3cc(Cl)c(O)c(Cl)c3)nc2c1N[C@H]1CC[C@H](CN(C)C)CC1
# In short: as §1
# ralimetinib = compound: CC(C)(C)Cn1c(N)nc2ccc(-c3[nH]c(C(C)(C)C)nc3-c3ccc(F)cc3)nc21 [ralimetinib]
# In short: as §1
# [2] = compound: CC(C)(O)CC(=O)NCCn1ccc2ncnc(Nc3ccc(Oc4cccc(C(F)(F)F)c4)c(Cl)c3)c21
# In short: as §1
# [3] = compound: CC(C)C1=C2N=C(C=C(N2N=C1)NCC3=CC=CC=C3)NCCCCCCN
# In short: as §1
# [4] = compound: CC(C)C[C@@H](C=O)NC(=O)[C@H](CC(C)C)NC(=O)[C@H](CC(C)C)NC(=O)OCc1ccccc1
# In short: as §1
# pinometostat = compound: CC(C)N(C[C@H]1O[C@@H](n2cnc3c(N)ncnc32)[C@H](O)[C@@H]1O)[C@H]1C[C@@H](CCc2nc3cc(C(C)(C)C)ccc3[nH]2)C1 [pinometostat]
# In short: as §1
# [5] = compound: CC1=C(C(CC(=O)N1)C2=CC=C(C=C2)C(F)(F)F)C(=O)NC3=C(C=C4C(=C3)C=NN4)F
# In short: as §1
# [6] = compound: CC1=C(C2=C(C=C1)C(=O)C3=CC=CC=C3N2CCCN)C
# In short: as §1
# [7] = compound: CC1=C(C=C(C=C1)NC(=O)C2=CC(=CC=C2)C(C)(C)C#N)NC3=CC4=C(C=C3)N=CN(C4=O)C
# In short: as §1
# [8] = compound: CC1=C(C=C(C=C1)NC(=O)C2=CC(=CC=C2)N(C)C)NC(=O)C3=CC=C(C=C3)O
# In short: as §1
# [9] = compound: CC1=CC=C(C=C1)SC2=C3C=C(SC3=CN=C2)C(=O)N
# In short: as §1
# [10] = compound: CC1=NC(=CC=C1)C2=C(N=C(N2)C(C)(C)C)C3=CC4=NC=CN=C4C=C3
# In short: as §1
# Nexturastat A = compound: CCCCN(Cc1ccc(C(=O)NO)cc1)C(=O)Nc1ccccc1 [Nexturastat A]
# In short: as §1
# vemurafenib = compound: CCCS(=O)(=O)Nc1ccc(F)c(C(=O)c2c[nH]c3ncc(-c4ccc(Cl)cc4)cc23)c1F [vemurafenib]
# In short: as §1
# [11] = compound: CCCS(=O)(=O)Nc1ccc(F)c(C(=O)c2c[nH]c3ncc(Cl)cc23)c1F
# In short: as §1
# [12] = compound: CCCc1cc(C)[nH]c(=O)c1CNC(=O)c1cc(-c2ccnc(N3CCN(C)CC3)c2)cc2c1cnn2C(C)C
# In short: as §1
# givinostat = compound: CCN(CC)Cc1ccc2cc(COC(=O)Nc3ccc(C(=O)NO)cc3)ccc2c1 [givinostat]
# In short: as §1
# barasertib = compound: CCN(CCCOc1ccc2c(Nc3cc(CC(=O)Nc4cccc(F)c4)[nH]n3)ncnc2c1)CCOP(=O)(O)O [barasertib]
# In short: as §1
# UniProt Q86WQ0, sequence (Q86WQ0 whole entry, looked up): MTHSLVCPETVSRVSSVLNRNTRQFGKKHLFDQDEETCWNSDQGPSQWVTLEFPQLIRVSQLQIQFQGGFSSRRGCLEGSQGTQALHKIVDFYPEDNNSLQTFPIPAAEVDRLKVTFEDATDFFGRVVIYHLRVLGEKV
# UniProt Q6VY07, sequence (Q6VY07 whole entry, looked up): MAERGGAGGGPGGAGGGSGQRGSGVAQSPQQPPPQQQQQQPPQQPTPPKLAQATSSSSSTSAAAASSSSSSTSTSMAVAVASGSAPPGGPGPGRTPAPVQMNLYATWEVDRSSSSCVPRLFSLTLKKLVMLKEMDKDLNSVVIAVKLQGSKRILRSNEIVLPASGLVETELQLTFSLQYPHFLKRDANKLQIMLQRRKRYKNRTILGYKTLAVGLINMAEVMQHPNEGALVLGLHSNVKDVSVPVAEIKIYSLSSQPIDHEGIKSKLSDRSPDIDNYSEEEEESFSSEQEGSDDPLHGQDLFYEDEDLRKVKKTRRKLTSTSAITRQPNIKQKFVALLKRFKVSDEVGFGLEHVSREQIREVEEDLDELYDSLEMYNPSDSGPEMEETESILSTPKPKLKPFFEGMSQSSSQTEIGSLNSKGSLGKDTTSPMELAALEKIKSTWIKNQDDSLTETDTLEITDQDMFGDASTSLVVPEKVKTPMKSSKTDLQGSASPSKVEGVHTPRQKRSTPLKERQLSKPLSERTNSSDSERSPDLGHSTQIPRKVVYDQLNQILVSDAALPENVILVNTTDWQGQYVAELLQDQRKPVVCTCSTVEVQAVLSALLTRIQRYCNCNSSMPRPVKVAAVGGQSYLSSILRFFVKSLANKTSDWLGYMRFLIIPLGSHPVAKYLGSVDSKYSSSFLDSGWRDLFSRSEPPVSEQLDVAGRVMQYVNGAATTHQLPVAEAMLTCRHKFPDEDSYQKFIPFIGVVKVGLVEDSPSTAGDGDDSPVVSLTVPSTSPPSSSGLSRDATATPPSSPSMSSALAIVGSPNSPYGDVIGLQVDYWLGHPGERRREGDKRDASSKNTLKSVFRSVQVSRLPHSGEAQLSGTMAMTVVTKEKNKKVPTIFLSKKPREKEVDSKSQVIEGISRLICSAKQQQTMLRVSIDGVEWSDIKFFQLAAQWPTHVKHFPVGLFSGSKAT
# UniProt Q96I59, sequence (Q96I59 whole entry, looked up): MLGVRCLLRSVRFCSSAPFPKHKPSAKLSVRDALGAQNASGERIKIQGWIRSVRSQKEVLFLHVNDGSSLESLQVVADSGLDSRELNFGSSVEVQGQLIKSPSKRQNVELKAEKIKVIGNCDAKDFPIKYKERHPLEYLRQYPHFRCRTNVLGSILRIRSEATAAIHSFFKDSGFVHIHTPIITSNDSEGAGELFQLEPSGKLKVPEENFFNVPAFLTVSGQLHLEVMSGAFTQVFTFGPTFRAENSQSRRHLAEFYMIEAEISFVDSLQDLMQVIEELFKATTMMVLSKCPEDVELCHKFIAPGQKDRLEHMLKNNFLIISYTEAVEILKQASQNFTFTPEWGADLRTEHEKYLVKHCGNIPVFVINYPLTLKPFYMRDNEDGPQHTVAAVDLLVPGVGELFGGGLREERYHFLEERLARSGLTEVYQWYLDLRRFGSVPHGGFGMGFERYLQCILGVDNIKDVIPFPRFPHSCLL
# UniProt O00566, sequence (O00566 whole entry, looked up): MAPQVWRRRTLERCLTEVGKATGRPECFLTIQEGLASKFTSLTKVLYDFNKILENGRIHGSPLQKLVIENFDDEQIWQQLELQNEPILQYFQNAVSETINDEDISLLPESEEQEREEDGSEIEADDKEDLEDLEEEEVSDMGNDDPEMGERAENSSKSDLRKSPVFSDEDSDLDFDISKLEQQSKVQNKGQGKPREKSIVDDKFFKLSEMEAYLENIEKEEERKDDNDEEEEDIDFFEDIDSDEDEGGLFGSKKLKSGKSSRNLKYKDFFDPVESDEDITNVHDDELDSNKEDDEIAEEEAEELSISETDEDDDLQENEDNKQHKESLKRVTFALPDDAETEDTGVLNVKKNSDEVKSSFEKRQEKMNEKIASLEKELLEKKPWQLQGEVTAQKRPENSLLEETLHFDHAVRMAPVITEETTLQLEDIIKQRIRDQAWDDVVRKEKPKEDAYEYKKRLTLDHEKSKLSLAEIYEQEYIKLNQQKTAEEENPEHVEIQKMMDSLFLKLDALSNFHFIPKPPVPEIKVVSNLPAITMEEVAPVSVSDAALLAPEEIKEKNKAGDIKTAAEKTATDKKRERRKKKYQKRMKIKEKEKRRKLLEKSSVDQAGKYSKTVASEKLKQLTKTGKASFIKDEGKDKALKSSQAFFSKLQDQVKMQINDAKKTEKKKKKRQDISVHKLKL
# UniProt Q08J23, sequence (Q08J23 whole entry, looked up): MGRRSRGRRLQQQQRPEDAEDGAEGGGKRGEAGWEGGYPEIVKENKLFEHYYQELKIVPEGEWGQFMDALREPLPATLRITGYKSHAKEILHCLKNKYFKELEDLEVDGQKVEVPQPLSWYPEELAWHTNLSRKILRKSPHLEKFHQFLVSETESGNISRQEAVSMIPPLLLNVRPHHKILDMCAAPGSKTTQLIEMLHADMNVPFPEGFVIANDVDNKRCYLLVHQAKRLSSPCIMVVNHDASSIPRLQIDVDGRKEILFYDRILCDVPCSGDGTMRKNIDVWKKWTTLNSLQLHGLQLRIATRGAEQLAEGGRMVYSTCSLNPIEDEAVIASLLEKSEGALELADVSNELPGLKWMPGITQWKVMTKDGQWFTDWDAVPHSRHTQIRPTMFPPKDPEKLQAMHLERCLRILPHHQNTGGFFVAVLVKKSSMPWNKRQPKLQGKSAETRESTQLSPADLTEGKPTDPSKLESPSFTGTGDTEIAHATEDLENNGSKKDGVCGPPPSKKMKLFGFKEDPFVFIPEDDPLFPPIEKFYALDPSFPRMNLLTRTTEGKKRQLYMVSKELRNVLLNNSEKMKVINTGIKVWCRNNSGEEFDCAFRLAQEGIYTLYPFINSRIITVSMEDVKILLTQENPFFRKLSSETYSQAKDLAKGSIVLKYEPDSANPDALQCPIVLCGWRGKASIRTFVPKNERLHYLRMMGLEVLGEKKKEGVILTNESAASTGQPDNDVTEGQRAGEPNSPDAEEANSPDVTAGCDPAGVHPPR
# UniProt P46087, sequence (P46087 whole entry, looked up): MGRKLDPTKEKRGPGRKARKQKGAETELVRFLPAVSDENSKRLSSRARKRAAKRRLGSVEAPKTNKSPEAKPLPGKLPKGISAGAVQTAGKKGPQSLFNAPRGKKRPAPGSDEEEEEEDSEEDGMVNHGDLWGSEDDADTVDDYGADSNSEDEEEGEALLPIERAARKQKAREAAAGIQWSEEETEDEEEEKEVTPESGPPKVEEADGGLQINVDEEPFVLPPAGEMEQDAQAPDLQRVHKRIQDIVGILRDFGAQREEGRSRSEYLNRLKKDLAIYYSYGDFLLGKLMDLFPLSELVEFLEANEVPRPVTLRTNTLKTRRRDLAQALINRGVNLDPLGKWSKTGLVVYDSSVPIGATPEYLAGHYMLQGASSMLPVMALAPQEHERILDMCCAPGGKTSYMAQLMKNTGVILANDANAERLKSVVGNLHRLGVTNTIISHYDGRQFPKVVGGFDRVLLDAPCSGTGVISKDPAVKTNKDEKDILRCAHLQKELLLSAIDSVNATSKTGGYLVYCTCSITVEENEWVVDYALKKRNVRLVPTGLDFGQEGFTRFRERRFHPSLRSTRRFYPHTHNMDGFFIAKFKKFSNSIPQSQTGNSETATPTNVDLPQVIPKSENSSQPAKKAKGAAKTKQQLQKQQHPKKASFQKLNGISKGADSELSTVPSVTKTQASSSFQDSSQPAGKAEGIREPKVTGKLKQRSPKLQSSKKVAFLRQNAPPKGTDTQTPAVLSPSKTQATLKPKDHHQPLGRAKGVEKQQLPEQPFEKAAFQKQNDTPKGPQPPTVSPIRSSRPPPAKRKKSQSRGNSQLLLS
# UniProt Q9HCE1, sequence (Q9HCE1 whole entry, looked up): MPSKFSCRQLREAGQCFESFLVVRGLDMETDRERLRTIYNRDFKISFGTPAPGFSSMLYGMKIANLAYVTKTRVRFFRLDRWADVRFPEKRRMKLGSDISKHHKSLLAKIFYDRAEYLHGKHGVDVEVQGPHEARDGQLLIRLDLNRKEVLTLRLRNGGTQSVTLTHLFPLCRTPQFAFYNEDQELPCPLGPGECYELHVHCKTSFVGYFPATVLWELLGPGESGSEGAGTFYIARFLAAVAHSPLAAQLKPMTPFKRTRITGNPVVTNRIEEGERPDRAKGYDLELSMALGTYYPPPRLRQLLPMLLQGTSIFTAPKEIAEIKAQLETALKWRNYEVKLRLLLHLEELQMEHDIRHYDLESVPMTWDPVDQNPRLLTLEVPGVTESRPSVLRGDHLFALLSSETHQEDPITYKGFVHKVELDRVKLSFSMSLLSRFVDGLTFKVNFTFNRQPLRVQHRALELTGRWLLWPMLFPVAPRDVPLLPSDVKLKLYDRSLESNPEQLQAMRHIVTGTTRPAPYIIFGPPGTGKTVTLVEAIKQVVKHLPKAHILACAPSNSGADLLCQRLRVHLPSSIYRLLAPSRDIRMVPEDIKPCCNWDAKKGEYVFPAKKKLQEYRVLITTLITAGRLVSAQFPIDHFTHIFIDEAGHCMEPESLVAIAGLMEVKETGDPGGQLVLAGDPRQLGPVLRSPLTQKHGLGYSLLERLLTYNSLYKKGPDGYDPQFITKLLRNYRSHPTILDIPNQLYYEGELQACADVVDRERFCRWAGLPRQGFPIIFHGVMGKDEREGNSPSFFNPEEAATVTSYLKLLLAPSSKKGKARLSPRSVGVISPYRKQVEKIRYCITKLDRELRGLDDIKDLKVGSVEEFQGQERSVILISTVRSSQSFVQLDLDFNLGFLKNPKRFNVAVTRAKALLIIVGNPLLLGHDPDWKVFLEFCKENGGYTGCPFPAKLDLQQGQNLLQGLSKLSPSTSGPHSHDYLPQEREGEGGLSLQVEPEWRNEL
Target,log2 fold change (IRAK-1-4 Inhibitor I),log2 fold change (ibrutinib),log2 fold change [1],log2 fold change (ralimetinib),log2 fold change [2],log2 fold change [3],log2 fold change [4],log2 fold change (pinometostat),log2 fold change [5],log2 fold change [6],log2 fold change [7],log2 fold change [8],log2 fold change [9],log2 fold change [10],log2 fold change (Nexturastat A),log2 fold change (vemurafenib),log2 fold change [11],log2 fold change [12],log2 fold change (givinostat),log2 fold change (barasertib)
NSUN2 (UniProt Q08J23),-0.02,-0.029,-0.165,0.062,-0.008,-0.314 (active),0.026,0.058,0.008,-0.075,-0.042,0.013,-0.021,-0.009,0.037,0.016,0.061,0.019,-0.204,0.037
NUMA1 (UniProt Q14980),-0.107,-0.051,-0.123,0.149,0.073,-0.173,-0.02,0.202,-0.018,-0.58 (active),0.03,-0.029,-0.009,-0.073,0.262,0.02,0.005,0.132,0.092,0.005
NOL7 (UniProt Q9UMY1),-0.139,0.036,0.158,0.041,0.043,0.016,0.141,0.242,0.059,-0.485,-0.06,-0.055,-0.048,-0.193,0.214,-0.14,-0.121,0.088,0.031,-0.092
MKNK1 (UniProt Q9BUB5),-0.078,-0.034,0.059,0.117,-0.032,-0.065,0.168,-0.019,-0.018,0.057,-0.008,-0.051,0.03,0.115,-0.094,0.021,0.035,0.022,0.012,0.033
NOP2 isoform 4 (UniProt P46087),-0.111,-0.278,0.308,0.205,0.163,0.241,0.194,0.325,-0.062,-0.474,-0.031,-0.062,-0.105,-0.264,0.2,-0.433,-0.051,0.172,0.178,-0.223
MOV10 (UniProt Q9HCE1),-0.135,0.002,0.069,0.12,0.082,0.02,0.033,0.163,-0.052,-0.305,0.044,0.017,-0.055,-0.067,0.221,-0.027,-0.048,0.054,-0.006,-0.05
OXR1 (UniProt Q8N573),0.048,0.016,-0.002,-0.019,-0.035,-0.077,-0.004,0.023,-0.008,0.009,0.005,-0.003,0.005,0.052,-0.025,0.023,-0.013,-0.062,0.012,0.027
MRPS22 (UniProt P82650),-0.027,0.051,-0.02,0.017,-0.102,-0.11,0.04,0.007,-0.013,-0.175,0.041,-0.029,0.022,-0.018,0.092,-0.024,0.037,0.049,0.032,-0.055
NPC1 (UniProt O15118),0.014,0.03,0.031,-0.041,0.028,-0.184,0.006,-0.055,0.078,-0.147,-0.018,0.01,0.006,0.066,-0.041,0.007,-0.019,-0.028,-0.051,0.02
NARS2 (UniProt Q96I59),0.044,0.03,0.034,-0.034,-0.121,-0.31 (active),-0.019,-0.019,-0.002,-0.006,-0.016,0.002,-0.011,0.019,-0.071,-0.01,0.038,-0.033,-0.076,0.002
MNAT1 (UniProt P51948),0.025,0.03,-0.221 (active),-0.044,0.024,0.062,-0.028,0.022,-0.016,-0.027,0.004,-0.006,0.001,0.001,0.043,-0.006,0.039,-0.037,0.069,-0.003
MPHOSPH10 (UniProt O00566),-0.215,-0.022,-0.064,0.144,0.089,-0.071,0.053,0.113,0.021,-0.56,0.052,-0.01,-0.031,-0.079,0.098,-0.041,0.009,0.047,0.087,-0.107
NELFB isoform 2 (UniProt Q8WX92),-0.03,-0.045,-0.144,-0.067,-0.154,-0.112,0.001,0.022,0.017,0.042,-0.026,-0.062,0.035,0.05,-0.032,0.06,0.08,-0.007,0.069,0.046
NR2C2AP isoform 2 (UniProt Q86WQ0),-0.126,-0.003,-0.062,-0.056,0.012,0.01,-0.026,-0.073,0.057,0.063,-0.053,-0.068,-0.007,0.082,-0.101,-0.026,0.066,-0.085,-0.035,-0.002
MRPS21 (UniProt P82921),-0.143,0.029,0.172,-0.038,-0.069,0.063,0.063,0.052,-0.091,-0.207,0.015,-0.059,0.215,0.107,0.093,0.079,0.132,-0.018,-0.016,-0.156
PACS1 (UniProt Q6VY07),-0.002,-0.016,-0.297 (active),-0.024,-0.014,-0.011,0,-0.029,-0.098,-0.007,-0.001,-0.031,-0.021,0.087,0.023,0.021,0.023,0.092,0.004,0.039
